Values joined by “and” are separate entries in the source; they are usually repeats but may differ in a detail not shown here. Identical values can stand only once. Records with an inconclusive call do not appear. Some structures have more than one record in an assay (separate samples or runs), and their calls can disagree. Active and inactive are the calls of the source. Unless noted, calls come from the whole dose curve; as a rule, active = well fitted curve in the direction sought with a large enough effect in the repeat runs; inconclusive = weak or mixed curves; inactive = no such curve, though single readings can be large; an effect the other way counts as inactive or inconclusive.
Tests used:
[1] = qHTS assay to identify small molecule antagonists of the vitamin D receptor (VDR) signaling pathway - cell viability counter screen (AID 743225); note: nearly all actives have a fitted effect of over 50% in size
Summary of the method: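 Viability counter screen run in the same wells as the beta-lactamase reporter assay: HEK 293T VDR-UAS-bla cells, 16 h compound exposure at 37C with 3 nM (final) 1-alpha,25-dihydroxyvitamin D3. CellTiter-Glo luminescence, 30 min, room temperature.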

[2] = qHTS assay to identify small molecule agonists of the NFkB signaling pathway (AID 1159509; active = well fitted curve in the direction sought with a large enough effect in the signal ratio in the repeat runs, not every such curve was filed as active; the % refers to the signal ratio; note: series mostly up to about 61 µM)
Summary of the method: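 Agonist activity was read as beta-lactamase-driven FRET change (460 and 530 nm emission, 405 nm excitation) following 1.5 hr substrate loading at room temperature. Beforehand, ME-180 NFkB-bla reporter cells were treated with compounds for 5 hr at 37 C.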

[3] = qHTS assay to identify small molecule agonists of the endoplasmic reticulum stress response signaling pathway - cell viability counter screen (AID 1159517; calls by dose curve; note: nearly all actives have a fitted effect of over 50% in size; note: potency is the fitted concentration of half-maximal effect)
Summary of the method: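 ESRE-bla HeLa cells (1,500/well) were plated overnight at 37 C and exposed to compounds for 5 hr. After the 2 hr beta-lactamase substrate read, CellTiter-Glo went into the same wells, and luminescence was read after 30 min at room temperature.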

[4] = target: Nuclear receptor ROR-gamma (Homo sapiens) (UniProt P51449); assay: qHTS assay to identify small molecule antagonists of the retinoid-related orphan receptor gamma (ROR-gamma) signaling pathway (AID 1159521; note: nearly all actives have a fitted effect of over 50% in size; note: potency is the fitted concentration of half-maximal effect)
Summary of the method: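 Luminescence readout (ONE-Glo, 30 min RT) after 16 h doxycycline induction; loss of signal scored as antagonism. CHO cells with TET-inducible RORγ and RORE-LUC reporter; compounds added 2 h before 1 uM final doxycycline.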

[5] = qHTS assay to identify small molecule agonists of the AP-1 signaling pathway - cell viability counter screen (AID 1159525; calls by dose curve; note: nearly all actives have a fitted effect of over 55% in size)
Summary of the method: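 Intracellular ATP by Cell Titer Glo luminescence (30 min, RT) in the same ME-180 AP-1-bla wells after the 5 h compound exposure at 37 °C. Normalised to tetra n-octyl ammonium bromide and DMSO controls.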

[6] = qHTS assay to identify small molecule agonists of the AP-1 signaling pathway (AID 1159526; calls by dose curve)
[7] = qHTS assay to identify small molecule agonists of the RXR signaling pathway - cell viability counter screen (AID 1159529); note: nearly all actives have a fitted effect of over 50% in size; note: potency is the fitted concentration of half-maximal effect
Summary of the method: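 Luminescence from CellTiter-Glo (30 min, RT) measured viability in the same wells as the beta-lactamase reporter readout. Cells: GeneBLAzer RXR-alpha HEK 293T, 2% charcoal-stripped FBS. Compound exposure 16 hr, 37 C.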

[8] = qHTS assay to identify small molecule antagonists of the retinoid acid receptor (RAR) signaling pathway - cell viability counter screen (AID 1159551); note: nearly all actives have a fitted effect of over 35% in size; note: potency is the fitted concentration of half-maximal effect
Summary of the method: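 Cells (C3RL4) are plated, incubated overnight, dosed with compound in DMSO, then given retinol at 1 uM final. After 6 h at 37 C, CellTiter-Glo is added and luminescence read following 30 min at room temperature.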

[9] = target: Retinoic acid receptor RXR-alpha (Homo sapiens) (UniProt P19793); assay: qHTS assay to identify small molecule agonists of the RXR signaling pathway (AID 1159527; calls by dose curve; note: nearly all actives have a fitted effect of over 35% in size; note: potency is the fitted concentration of half-maximal effect)
Summary of the method: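 Agonist mode; 9-cis retinoic acid positive control. HEK 293T UAS-bla reporter cells, 2% charcoal-stripped FBS, 16 hr compound exposure at 37 C/5% CO2. LiveBLAzer B/G FRET substrate 2 hr RT; ex 405, em 460/530 nm.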

[10] = qHTS assay to identify small molecule antagonists of the retinoic acid receptor (RAR) signaling pathway (AID 1159552; note: nearly all actives have a fitted effect of over 50% in size; note: potency is the fitted concentration of half-maximal effect)
Summary of the method: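 Luminescence from a RARE luciferase reporter in C3RL4 cells served as read-out. Cells received compounds together with 1 uM final retinol and incubated 6 hr at 37 C before detection reagent was added for 30 min at room temperature.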

[11] = qHTS assay to identify small molecule agonists of the retinoic acid receptor (RAR) signaling pathway (AID 1159553)
Summary of the method: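 Seed C3RL4 reporter cells at 1,000 per well and incubate overnight at 37 C. Add compounds in DMSO, incubate 6 hr. Add luciferase reagent, wait 30 min at room temperature, read luminescence.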

[12] = qHTS assay to identify small molecule antagonists of the retinoid-related orphan receptor gamma (ROR-gamma) signaling pathway - cell viability counter screen (AID 1159520); note: nearly all actives have a fitted effect of over 50% in size; note: potency is the fitted concentration of half-maximal effect
Summary of the method: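 Cytotoxicity was read from cellular ATP (CellTiter-Glo luminescence) after 16 hr at 37 C with 1 uM doxycycline induction. The inducer was added 2 hr after compound transfer to Tet-on ROR gamma CHO cells.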

[13] = qHTS assay to identify small molecule agonists of the NFkB signaling pathway - cell viability counter screen (AID 1159515; calls by dose curve; note: series mostly up to about 61 µM; nearly all actives have a fitted effect of over 55% in size)
Summary of the method: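 Cells are seeded (2,000 NFkB-bla ME-180 per well), rested overnight, and dosed with DMSO-dissolved compounds for 5 hr at 37 C. Viability is then read by CellTiter-Glo luminescence after 30 min at room temperature.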

[14] = qHTS assay to identify small molecule agonists of the endoplasmic reticulum stress response signaling pathway (AID 1159516; active = well fitted activation curve with a large enough effect in the signal ratio in the repeat runs, not every such curve was filed as active; the % refers to the signal ratio)
Summary of the method: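 Cells are seeded at 1,500 per well and incubated overnight. Compounds in DMSO are added for 5 hr at 37 C, then beta-lactamase FRET substrate for 2 hr at room temperature, and fluorescence at 460 and 530 nm is measured.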

[15] = qHTS assay to identify small molecule antagonists of the estrogen related receptor (ERR) signaling pathway - cell viability counter screen (AID 1224818); note: series mostly up to about 46 µM
Summary of the method: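 ERR cells, 2,000/well; 6 h settle at 37 C/5% CO2; compound pin transfer (DMSO); 17.5 h at 37 C; CellTiter-Fluor, 30 min, fluorescence read.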

[16] = qHTS assay to identify small molecule agonists of the estrogen related receptor (ERR) signaling pathway (AID 1224820)
Summary of the method: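 After 6 h plating (2,000 cells/well) and 18 h compound treatment at 37 C, ERR cells were lysed with One-Glo and luminescence read after 30 min at room temperature.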

[17] = tested on: estrogen-related receptor alpha (ERRalpha) with PGC-1alpha coactivator, human; assay: qHTS assay to identify small molecule antagonists of the estrogen related receptor signaling pathway with the pleiotropic PPARgamma coactivator (PGC) (AID 1224821; calls by dose curve)
Summary of the method: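 Luminescence from One-Glo luciferase reagent (30 min, room temperature) measured after 18 h compound treatment at 37 °C. Cells carry the PGC/ERR reporter and were seeded 6 h prior to dosing.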

[18] = qHTS assay to identify small molecule antagonists of the estrogen related receptor signaling pathway with the pleiotropic PPARgamma coactivator (PGC) cell viability counter screen (AID 1224822;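 note: series mostly up to about 46 µM; viability read after 17.5 h compound exposure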)
Summary of the method: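 Multiplexed viability counter screen run in PGC/ERR cells treated with compounds for 17.5 h at 37 C; live-cell protease signal measured by CellTiter-Fluor fluorescence.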

[19] = qHTS assay to identify small molecule agonists of the estrogen related receptor signaling pathway with the pleiotropic PPARgamma coactivator (PGC) (AID 1224823)
Summary of the method: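 Luminescence from One-Glo reagent (30 min, room temperature) was read after 18 h compound treatment at 37 C of PGC/ERR cells plated 6 h beforehand; compounds delivered in DMSO by pin tool.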

[20] = qHTS assay to identify small molecule antagonists of the estrogen related receptor (ERR) signaling pathway (AID 1224819)
Summary of the method: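 qHTS in ERR cells, 2,000/well, 1536 format. Cpd (DMSO) added after 6 h settle, 18 h 37 C. One-Glo luminescence, 30 min RT.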

Measured: Potency

Sequence of Retinoic acid receptor RXR-alpha (Homo sapiens) (P19793 whole entry, looked up): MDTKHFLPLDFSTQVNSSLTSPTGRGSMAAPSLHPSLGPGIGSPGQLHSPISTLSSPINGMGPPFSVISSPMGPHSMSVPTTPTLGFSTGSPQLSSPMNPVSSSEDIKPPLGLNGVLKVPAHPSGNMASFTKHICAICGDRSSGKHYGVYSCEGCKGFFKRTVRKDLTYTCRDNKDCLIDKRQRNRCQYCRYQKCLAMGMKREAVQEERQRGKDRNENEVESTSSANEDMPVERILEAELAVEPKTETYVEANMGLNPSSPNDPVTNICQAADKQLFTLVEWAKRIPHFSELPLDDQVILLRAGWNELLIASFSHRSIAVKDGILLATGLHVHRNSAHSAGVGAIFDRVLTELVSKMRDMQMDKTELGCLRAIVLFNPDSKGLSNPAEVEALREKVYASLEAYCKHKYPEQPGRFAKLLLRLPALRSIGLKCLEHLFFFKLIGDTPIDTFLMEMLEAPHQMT

C=CC[C@]1(O)CC[C@H]2[C@@H]3CCC4=CC(=O)CCC4=C3C=C[C@@]21C
active: [4] 2.98 µM | [7] 23.9 µM | [8] 33.5 µM
inactive: [1] | [2] | [3] | [5] | [6]

C=CC(=O)OC
inactive: [1] | [2] | [3] | [5] | [6] | [9] | [8] | [10] | [11]

O=C(CCl)c1ccc(Cl)cc1Cl
inactive: [1] | [2] | [5] | [8]
active: [3] 10.7 µM | [12] 11.9 µM | [10] 1.88 µM

N#CCC#N
active: [4] 27.3 µM
inactive: [1] | [13] | [14] | [3] | [5] | [7] | [8]

c1cc2ccc3cccc4ccc(c1)c2c34
active: [7] 36.3 µM
inactive: [2] | [4] | [6] | [8] | [10] | [11] | [15] | [16] | [17] | [18] | [19]

CCOc1nc(F)cc2nc(S(=O)(=O)Nc3c(Cl)cccc3Cl)nn12
inactive: [1] | [13] | [14] | [3] | [12] | [5] | [6] | [8]

OCCCBr
inactive: [2] | [12] | [4] | [5] | [8] | [10] | [11] | [15] | [20] | [16] | [17] | [18] | [19]

COC(=O)C(Br)CBr (stereo unspecified)
inactive: [1] | [2] | [3] | [4] | [5] | [6] | [9] | [8] | [10] | [11]

CCn1cc[n+](C)c1
inactive: [1] | [13] | [14] | [3] | [5] | [6] | [7] | [8]
inactive and 19.8 µM (active): [9]

COC(=O)c1cncn1C(C)c1ccccc1 (stereo unspecified)
inactive: [2] | [14] | [4] | [5] | [6] | [9] | [7] | [8] | [10] | [11]

CCOP(=S)(OCC)Oc1cc(Cl)c(Br)cc1Cl
inactive: [1] | [2] | [12] | [4] | [5] | [8] | [10] | [11]

COc1nn(CSP(=S)(OC)OC)c(=O)s1
inactive: [2] | [8] | [15] | [18]
